Data as given in PubChem BioAssay AID1159580 (chemical genetic matrix, 2015).
About 2,000 (36%) of roughly 5,500 compounds were called active. Another 18% or so got no clear call; they are omitted. Rule as the data show it: active = normalized growth mostly below about 0.91 (no sharp cut-off); inconclusive = no clear call, values can overlap the other calls; inactive = mostly above about 0.92. Some of the results follow.

Assay: chemical genetic growth profiling, strain panel (AID 1159580);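 also: tested at 20 µM; growth read once vehicle control cultures reached saturation at 30 °C; 1 = growth at the plate median or of vehicle wells; lower values mean less growth of the strain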
Conditions: growth OD

Measured: normalized growth

O=C(O)c1ccccc1C(=O)Nc1ccc(S(=O)(=O)Nc2nccs2)cc1
inactive: S. cerevisiae deletion strains, locus YJR066W, strain TOR1, active compounds read low 0.983 | S. cerevisiae deletion strains, locus YJR075W, strain HOC1, active compounds read low 1.02 | S. cerevisiae deletion strains, locus YKL009W, strain mrt4, active compounds read low 1.03 | S. cerevisiae deletion strains, locus YKL068W, active compounds read low 0.987 | S. cerevisiae deletion strains, locus YKL085W, strain MDH1 (second series), active compounds read low 0.984 | S. cerevisiae deletion strains, locus YKL085W, strain MDH1, active compounds read low 0.984 | S. cerevisiae deletion strains, locus YKL160W, strain elf1, active compounds read low 0.972 | S. cerevisiae deletion strains, locus YKL190W, strain CNB1, active compounds read low 1 | S. cerevisiae deletion strains, locus YKR001C, strain vps1, active compounds read low 1 | S. cerevisiae deletion strains, locus YKR026C, strain gcn3, active compounds read low 0.981 | S. cerevisiae deletion strains, locus YKR091W, strain srl3, active compounds read low 0.984 | S. cerevisiae deletion strains, locus YLL001W, strain dnm1, active compounds read low 0.966 | S. cerevisiae deletion strains, locus YLL026W, active compounds read low 0.988 | S. cerevisiae deletion strains, locus YLL041C, strain sdh2, active compounds read low 0.969 | S. cerevisiae deletion strains, locus YLR027C, strain aat2, active compounds read low 0.982 | S. cerevisiae deletion strains, locus YLR039C, strain RIC1, active compounds read low 1 | S. cerevisiae deletion strains, locus YLR058C, strain SHM2, active compounds read low 1.01 | S. cerevisiae deletion strains, locus YLR102C, strain apc9, active compounds read low 0.99 | S. cerevisiae deletion strains, locus YLR113W, strain HOG1, active compounds read low 1 | S. cerevisiae deletion strains, locus YLR221C, strain rsa3, active compounds read low 0.95 | S. cerevisiae deletion strains, locus YLR258W, strain gsy2, active compounds read low 0.986 | S. cerevisiae deletion strains, locus YLR262C, strain YPT6 (second series), active compounds read low 1 | S. cerevisiae deletion strains, locus YLR262C, strain YPT6, active compounds read low 1.03 | S. cerevisiae deletion strains, locus YLR268W, strain sec22, active compounds read low 0.998 | S. cerevisiae deletion strains, locus YLR320W, strain mms22, active compounds read low 0.976 | S. cerevisiae deletion strains, locus YLR330W, strain CHS5, active compounds read low 1 | S. cerevisiae deletion strains, locus YLR342W, strain FKS1 (second series), active compounds read low 0.994 | S. cerevisiae deletion strains, locus YLR342W, strain FKS1, active compounds read low 0.99 | S. cerevisiae deletion strains, locus YLR357W, strain rsc2, active compounds read low 0.975 | S. cerevisiae deletion strains, locus YLR370C, strain arc18, active compounds read low 0.959 | S. cerevisiae deletion strains, locus YLR371W, strain rom2, active compounds read low 0.998 | S. cerevisiae deletion strains, locus YLR384C, strain iki3, active compounds read low 0.976 | S. cerevisiae deletion strains, locus YLR418C, strain cdc73, active compounds read low 0.992 | S. cerevisiae deletion strains, locus YML016C, strain PPZ1, active compounds read low 0.995 | S. cerevisiae deletion strains, locus YML032C, strain rad52, active compounds read low 0.994 | S. cerevisiae deletion strains, locus YML120C, strain ndi1, active compounds read low 0.969 | S. cerevisiae deletion strains, locus YML124C, strain tub3, active compounds read low 0.992 | S. cerevisiae deletion strains, locus YMR058W, strain fet3, active compounds read low 0.98 | S. cerevisiae deletion strains, locus YMR078C, strain ctf18, active compounds read low 0.99 | S. cerevisiae deletion strains, locus YMR125W, strain sto1, active compounds read low 0.96 | S. cerevisiae deletion strains, locus YMR129W, active compounds read low 0.989 | S. cerevisiae deletion strains, locus YMR205C, strain PFK2, active compounds read low 0.965 | S. cerevisiae deletion strains, locus YMR223W, strain ubp8, active compounds read low 0.998 | S. cerevisiae deletion strains, locus YMR231W, strain pep5, active compounds read low 0.974 | S. cerevisiae deletion strains, locus YMR307W, strain GAS1, active compounds read low 0.973 | S. cerevisiae deletion strains, locus YNL067W, strain RPL9B, active compounds read low 1.01 | S. cerevisiae deletion strains, locus YNL071W, strain lat1, active compounds read low 0.987 | S. cerevisiae deletion strains, locus YNL128W, strain TEP1, active compounds read low 1.02 | S. cerevisiae deletion strains, locus YNL183C, strain NPR1, active compounds read low 0.975 | S. cerevisiae deletion strains, locus YNL209W, strain ssb2, active compounds read low 0.989 | S. cerevisiae deletion strains, locus YNL233W, strain BNI4, active compounds read low 1.01 | S. cerevisiae deletion strains, locus YNL248C, strain rpa49, active compounds read low 0.97 | S. cerevisiae deletion strains, locus YNL250W, strain rad50, active compounds read low 1 | S. cerevisiae deletion strains, locus YNL271C, strain bni1, active compounds read low 0.982 | S. cerevisiae deletion strains, locus YNL298W, strain CLA4, active compounds read low 0.995 | S. cerevisiae deletion strains, locus YNL307C, strain MCK1, active compounds read low 1 | S. cerevisiae deletion strains, locus YNL322C, strain KRE1 (second series), active compounds read low 0.945 | S. cerevisiae deletion strains, locus YNL322C, strain KRE1, active compounds read low 1.01 | S. cerevisiae deletion strains, locus YNR049C, strain mso1, active compounds read low 0.976 | S. cerevisiae deletion strains, locus YNR052C, strain pop2, active compounds read low 0.994 | S. cerevisiae deletion strains, locus YOL006C, strain TOP1, active compounds read low 1.02 | S. cerevisiae deletion strains, locus YOL012C, strain htz1 0.647 | S. cerevisiae deletion strains, locus YOL147C, strain pex11, active compounds read low 0.987 | S. cerevisiae deletion strains, locus YOR001W, strain rrp6, active compounds read low 0.999 | S. cerevisiae deletion strains, locus YOR061W, strain CKA2, active compounds read low 1 | S. cerevisiae deletion strains, locus YOR069W, strain VPS5, active compounds read low 1 | S. cerevisiae deletion strains, locus YOR070C, strain gyp1, active compounds read low 0.976 | S. cerevisiae deletion strains, locus YOR080W, strain dia2, active compounds read low 0.973 | S. cerevisiae deletion strains, locus YOR083W, strain WHI5, active compounds read low 0.983 | S. cerevisiae deletion strains, locus YOR106W, strain vam3, active compounds read low 0.972 | S. cerevisiae deletion strains, locus YOR136W, strain idh2, active compounds read low 1 | S. cerevisiae deletion strains, locus YOR144C, strain elg1, active compounds read low 0.993 | S. cerevisiae deletion strains, locus YOR184W, strain ser1, active compounds read low 1 | S. cerevisiae deletion strains, locus YOR231W, strain MKK1, active compounds read low 1.04 | S. cerevisiae deletion strains, locus YOR265W, strain rbl2, active compounds read low 0.99 | S. cerevisiae deletion strains, locus YOR270C, strain vph1, active compounds read low 0.983 | S. cerevisiae deletion strains, locus YOR290C, strain snf2, active compounds read low 0.959 | S. cerevisiae deletion strains, locus YOR316C, strain cot1, active compounds read low 1.01 | S. cerevisiae deletion strains, locus YPL051W, strain arl3, active compounds read low 1 | S. cerevisiae deletion strains, locus YPL078C, strain atp4, active compounds read low 0.983 | S. cerevisiae deletion strains, locus YPL106C, strain sse1, active compounds read low 0.936 | S. cerevisiae deletion strains, locus YPL240C, strain hsp82, active compounds read low 0.979 | S. cerevisiae deletion strains, locus YPL241C, strain CIN2, active compounds read low 0.999 | S. cerevisiae deletion strains, locus YPL256C, strain CLN2, active compounds read low 1.02 | S. cerevisiae deletion strains, locus YPR119W, strain clb2, active compounds read low 0.99 | S. cerevisiae deletion strains, locus YPR141C, strain kar3, active compounds read low 0.984 | S. cerevisiae deletion strains, locus YPR163C, strain tif3, active compounds read low 0.993 | S. cerevisiae deletion strains, locus YPR167C, strain met16, active compounds read low 0.997 | S. cerevisiae deletion strains, strain wtn01, active compounds read low 0.995 | S. cerevisiae strains, strain wild type, active compounds read low 1
